In the library only some 4.7% were active in any assay of this set; here they are far more common.
tim23-1 inh = tim23-1 yeast growth inhibition. S. cerevisiae tim23-1 growth, BacTiter-Glo luminescence, 24 h. inhibition, % at 20 µM. 1.3% of 330,000 active. AID 463212;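 active = growth inhibition of the mutant yeast at or above 50%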;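 also: temperature-sensitive mutant grown at 25 °C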
tim10-1 inh = inhibits growth of tim10-1 mutant yeast. AID 463190. S. cerevisiae tim10-1 ts strain growth, BacTiter-Glo, 24 h. 2.2% of 330,000 active. inhibition, % at 20 µM;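 active = inhibition of at least 40%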;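 also: mutant grown at 25 °C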
Calb FLC = C. albicans growth modulation with fluconazole | growth inhibition, % (test concentration not listed) | C. albicans CaCi-2 (fluconazole-resistant clinical isolate) + fluconazole, Alamar Blue growth, 48 h | 0.57% of 300,000 active | AID 1979;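 active = growth inhibition above about 58% in most replicates, limit read from the data, passing the limit was not always enough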;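 also: all wells also contain fluconazole at 8 µg/ml as a sub-toxic cotreatment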
TIM10 inh = TIM10 yeast growth inhibition; inhibition, % at 10 µM; S. cerevisiae TIM10 strain growth, BacTiter-Glo luminescence, 24 h; 1.4% of 330,000 active; AID 463195;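 active = inhibition of 40% or more at the single tested concentration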;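 also: wild-type TIM10 isogenic control strain grown at permissive 25 °C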
PfHsp90 set2 = growth inhibition of yeast expressing Plasmodium Hsp90 | S. cerevisiae expressing PfHsp90, BacTiter-Glo ATP, 48 h; yeast lacking PDR1 and PDR3 efflux regulators | 0.32% of 310,000 active | AID 504621 | inhibition, % at 9.4 µM;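 active = every replicate shows inhibition above about 80%, whatever the replicate mean, limit read from the data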
SKKanGAS inh = SKKanGAS growth inhibition; inhibition, % at 7.5 µM; 1.3% of 300,000 active; S. pyogenes SKKanGAS, kanamycin growth, BacTiter-Glo, 6 h; AID 1662;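 active = mean replicate score, as percent of positive control median, at least 50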;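 also: strain carries kanamycin resistance gene driven by streptokinase promoter and grows in 40 µg/ml kanamycin; loss of luminescence reflects streptokinase promoter inhibition or plain growth inhibition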
tim10-1 conf = confirmation of tim10-1 mutant yeast growth inhibitors | AID 463213 | shares compounds with tim10-1 inh | inhibition, % at 20 µM | 56% of 7,400 active | S. cerevisiae tim10-1 ts strain growth, BacTiter-Glo, 24 h;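 active = inhibition of yeast growth at or above a set limit in either of two repeat tests at 20 µM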;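 also: tim10-1 mutant grown at permissive 25 °C to find synthetic lethal compounds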
tim10 confirm = TIM10 yeast growth inhibition, confirmed | shares compounds with TIM10 inh | inhibition, % at 10 µM | 63% of 4,600 active | S. cerevisiae tim10 strain growth, BacTiter-Glo luminescence, 24 h;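 active = inhibition of yeast growth at or above a set limit in either of two replicates at 10 µM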; also: this counterscreen used the strain with wild-type TIM10
Of the large screens only hits and unclear results are named; the others gave an inactive call (follow-up assays come after a bar, where shown).

CCOC(=O)CC(=O)CSc1ccc2nnc(-c3cccc(F)c3)n2n1	none
O=C(NCC1COc2ccccc2O1)c1ccc(Cl)c(S(=O)(=O)N2CCCC2)c1 (stereo not given)	none (no result: Calb FLC, SKKanGAS inh)
COc1nnc(-c2ccc(N3CCCCC3)c(N)c2)c2ccccc12	tim10-1 inh 44, TIM10 inh 49 | tim10-1 conf 36 | tim10 confirm 40
Cc1cc(C)c2sc(N(CCCN(C)C)C(=O)c3ccc(S(=O)(=O)N4CCCc5ccccc54)cc3)nc2c1	tim10-1 inh 54, TIM10 inh 51 | tim10-1 conf 41 | tim10 confirm 33
O=C(Nc1ccccc1)Nc1ccc(S(=O)(=O)N2CCCCC2)cc1	tim10-1 inh 43, TIM10 inh 51 | tim10-1 conf 32 | tim10 confirm inactive
CCC(C)C(=O)Nc1nc(C)c(-c2csc(Nc3ccc(Cl)cc3)n2)s1 (stereo not given)	tim10-1 inh 40, TIM10 inh 44 | tim10-1 conf inactive | tim10 confirm inactive
O=C1CSC(c2ccc(Cl)cc2Cl)N1c1ccccn1 (stereo not given)	none
O=c1[nH]cnc2scc(-c3ccccc3)c12	none
CCN1/C(=C/C=C/c2oc3ccc(-c4ccccc4)cc3[n+]2CC)Oc2ccc(-c3ccccc3)cc21	tim10-1 inh 61, Calb FLC 75, TIM10 inh 63, SKKanGAS inh 93 | tim10-1 conf inactive | tim10 confirm 42
O=C(O)COc1ccc(Br)cc1/C=N\Nc1ccccn1	none
NC(=O)c1ccsc1NC(=O)c1ccc2c(c1)CCCC2	tim10-1 inh 46, TIM10 inh 56 | tim10-1 conf inactive | tim10 confirm 37
Cc1ccc(C(=O)O/N=C(\N)Cc2cccc3ccccc23)cc1	tim10-1 inh 49, TIM10 inh 42 | tim10-1 conf 52 | tim10 confirm 73
Cc1ccc(-c2nc3c(c(SCC(=O)N4CCOCC4)n2)COC(C)(C)C3)cc1	none
COc1cccc(/C=N/Nc2nc3ccccc3[nH]2)c1OC	none
Cc1nnc(N2CCCCC2)c2ccccc12	none
CCC(=O)Nc1cccc(C(=O)/C=C/c2cccs2)c1	tim10-1 inh 46, TIM10 inh 42 | tim10-1 conf inactive | tim10 confirm inactive
COc1ccc(/C=C/C(=O)C23CC4CC(CC(C4)C2)C3)cc1CN1CCOCC1	tim10-1 inh 46, TIM10 inh 46 | tim10-1 conf 38 | tim10 confirm 36
O=C(/C=C/c1ccc(N2CCC(c3ccccc3)=N2)cc1)c1ccccc1	tim10-1 inh 41, TIM10 inh 43 (no result: PfHsp90 set2) | tim10-1 conf inactive | tim10 confirm inactive
COc1ccc(CC(=O)O/N=C(\N)Cc2ccc(OC)c(OC)c2)cc1	none
O=C(Nc1nc2nc(-c3ccccc3)cc(-c3ccccc3)n2n1)c1ccco1	tim10-1 inh 43, TIM10 inh 60 | tim10-1 conf inactive | tim10 confirm inactive
Cc1ccc(O)c(C(=O)C=Cc2ccccc2)c1	none (no result: tim23-1 inh, tim10-1 inh, Calb FLC, TIM10 inh, SKKanGAS inh)
COc1ccccc1/C=C/CN1CCCC(CCC(=O)NCc2ccccc2F)C1 (stereo not given)	tim10-1 inh 52, TIM10 inh 43 | tim10-1 conf 36 | tim10 confirm inactive
Cn1c(N)c(C(=O)COC(=O)/C=C/c2ccc(Cl)cc2Cl)c(=O)n(C)c1=O	none (no result: Calb FLC, PfHsp90 set2, SKKanGAS inh)
COC(=O)C(=C/C(C)=C/c1cccs1)C(=O)OC	tim10-1 inh 44, TIM10 inh 43 | tim10-1 conf inactive | tim10 confirm 43
Cc1cc(C)c(C(=O)/C=C/c2cccc3ccccc23)c(=O)[nH]1	tim10-1 inh 43, TIM10 inh 41 | tim10-1 conf 38 | tim10 confirm inactive
Cc1cccc(NC(=O)c2cc([N+](=O)[O-])ccc2N2CCCCC2)n1	tim10-1 inh 43, TIM10 inh 47 | tim10-1 conf 39 | tim10 confirm inactive
COc1cccc(N2CCN(C3CC(=O)N(c4ccc(Cl)c(Cl)c4)C3=O)CC2)c1 (stereo not given)	tim10-1 inh 55, TIM10 inh 41 | tim10-1 conf 31 | tim10 confirm 40
CCOc1ccc2ccccc2c1C(=O)N[C@@H]1C(=O)N2[C@@H]1SC(C)(C)[C@@H]2C(=O)O	none (no result: Calb FLC)
CCc1ccc(N2CC(C(=O)Nc3cccc(S(=O)(=O)N4CCCC4)c3)CC2=O)cc1 (stereo not given)	none
CC(C)Sc1nc2c(cnn2-c2ccc(Cl)cc2)c(=O)[nH]1	none
Cc1cc(C)cc(N2C(=O)CC(Sc3ncn[nH]3)C2=O)c1 (stereo not given)	tim10-1 inh 45, TIM10 inh 41 | tim10-1 conf 35 | tim10 confirm 32
O=[N+]([O-])c1cccnc1N1CCC(c2cc(-c3ccc(Cl)cc3)n[nH]2)CC1	tim10-1 inh 43, TIM10 inh 49, SKKanGAS inh 73 | tim10-1 conf 37 | tim10 confirm 46
CCCNC(=S)Nc1ccc(Br)cc1	none
O=C1NC(=O)/C(=C\c2ccccc2OCc2ccccc2)S1	tim10-1 inh 45, Calb FLC inconclusive, TIM10 inh 43, SKKanGAS inh inconclusive | tim10-1 conf 33 | tim10 confirm inactive
Oc1ccccc1CNc1cnc2ccccc2c1	none
CCCNC(=O)NC(=O)CSc1nc2ccccc2c(=O)n1Cc1ccncc1	none
COc1ccccc1CC(=O)O/N=C(\N)Cc1cccc2ccccc12	tim10-1 inh 67, TIM10 inh 56 (no result: PfHsp90 set2) | tim10-1 conf 53 | tim10 confirm 62
CC(C)OC(=O)CN1C(=O)S/C(=C/c2ccc(N3CCCCC3)o2)C1=O	tim10-1 inh 46, TIM10 inh 46, PfHsp90 set2 inconclusive | tim10-1 conf 72 | tim10 confirm 83
CC(C)Cn1c(=S)[nH]c2cc(Cl)ccc21	tim10-1 inh 43, TIM10 inh 50 | tim10-1 conf inactive | tim10 confirm inactive
CN(C(=O)c1cccc(NC(=O)Cc2ccc(NC(=O)C3CCCN(C(=O)C4CCC4)C3)cc2)c1)C1CCCCC1 (stereo not given)	none (no result: tim23-1 inh, tim10-1 inh, Calb FLC, TIM10 inh, SKKanGAS inh)
COc1cc(/C=C/C(=O)OCC(=O)N2CCC(C)CC2)ccc1O	none
Cc1cccc(OCCCOc2cccc3cccnc23)c1C	tim10-1 inh 46, TIM10 inh 47, SKKanGAS inh 58 | tim10-1 conf inactive | tim10 confirm 39
O=C1ON=C(c2ccccc2)/C1=C\c1ccco1	none
Cc1ccc(-n2cnc3cc(NCc4cccs4)ccc32)cc1	tim10-1 inh 56, TIM10 inh 63 | tim10-1 conf 57 | tim10 confirm 64
c1ccc(CN2CCN(c3nc(-c4ccccc4)nc(-n4ccnc4)n3)CC2)cc1	none
O=c1[nH][nH]c(-c2ccccc2)c1C=Nc1ccc(OC(F)(F)F)cc1	tim10-1 inh 42, TIM10 inh 41 (no result: PfHsp90 set2) | tim10-1 conf 37 | tim10 confirm 37
O=C(CSc1nnc(CNC(=O)c2cccs2)o1)Nc1ccc(F)cc1F	none
O=C(NCc1ccco1)c1ccccc1Nc1ccc(F)cc1	tim10-1 inh 52, TIM10 inh 44 (no result: SKKanGAS inh) | tim10-1 conf 47 | tim10 confirm 36
